Measured values: PubChem BioAssay (NCI)
This is part of a sample that, as a whole, favours compounds with a hit. Of some 83,000 tested, about 20% had one in any assay.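 Cell lines were cultured in 96-well plates, exposed to a single compound concentration, and assessed for percent growth 48 hours later.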 Values without a mark were called inactive. Calls of active or inactive are those of the source. The calls were made as follows: active = growth percent below 10; inactive = the rest.

Tests used:
Test in all cases: NCI-60 one-dose screen, 48 h (100 = growth as untreated, 0 = no growth, -100 = all killed)
Details in all cases: 10 µM unless noted
[1] = system: HCT-15 colon
[2] = system: HT29 colon
[3] = system: SNB-75 CNS
[4] = system: SNB-19 CNS
[5] = system: U251 CNS
[6] = system: PC-3 prostate
[7] = system: SK-MEL-5 melanoma
[8] = system: UACC-62 melanoma
[9] = system: LOX IMVI melanoma
[10] = system: SK-MEL-28 melanoma
[11] = system: SK-MEL-2 melanoma
[12] = system: EKVX NSCLC
[13] = system: SN12C renal
[14] = system: UO-31 renal
[15] = system: TK-10 renal
[16] = system: ACHN renal
[17] = system: CAKI-1 renal
[18] = system: A498 renal
[19] = system: CCRF-CEM leukemia
[20] = system: MOLT-4 leukemia

SMILES | growth [1] | growth [2] | growth [3] | growth [4] [%] | growth [5] | growth [6] | growth [7] | growth [8] | growth [9] | growth [10] | growth [11] | growth [12] [%] | growth [13] | growth [14] | growth [15] | growth [16] | growth [17] | growth [18] | growth [19] | growth [20]
CN(C)C/C=C/C(=O)Nc1cc2c(Nc3ccc(F)c(Cl)c3F)ncnc2cc1OCCOC(F)F | 9.17% (active) | 2.75% (active) | -19.4% (active) | 36.6 | 27.9% | 11% | 37.5% | 28.9% | 15.3% | 49.4% | 44.1% | 12.4 | 2.22% (active) | 4.31% (active) | 9.78% (active) | -7.73% (active) | -15.3% (active) | -47.7% (active) | 26.3% | 4.26% (active)
O=C(CSc1nc(-c2ccc(Cl)cc2)cn1-c1ccc(Cl)cc1)c1ccc(Br)cc1 | 85.2% | 66.9% | 44.4% | 77.8 | 37.5% | 50.3% | 94.9% | 72.1% | 73.4% | 87.1% | 87% | 69.1 | 62.6% | 45.5% | 93% | 22.4% | 78.7% | 93.8% | 92.8% | 90.7%
CCCC1OC(c2ccc(C(C)C)cc2)OCC1CC (stereo not given) | 103% | 97% | 87.6% | 106 | 95.7% | 78.7% | 104% | 102% | 97.7% | 104% | 98.4% | 101 | 105% | 101% | 97.1% | 99.5% | 90.9% | 94.4% | 95.9% | 93.3%
CCCS(=O)(=O)c1nc(NC2CC2)cc(-c2ccc3c(ccn3C3CC(C)(C)NC(C)(C)C3)c2)n1 | -71.4% (active) | -48% (active) | -16.2% (active) | 38.9 | -65.5% (active) | 17.4% | 16.2% | -83.1% (active) | -91.5% (active) | -59.2% (active) | 54.5% | 22.6 | -77.9% (active) | -66.1% (active) | -56% (active) | -90.3% (active) | 85.1% | 108% | -13.7% (active) | 55.9%
COc1cccc2nc(Nc3ccc(NC(=O)c4ccc5ncccc5c4)cc3)ccc12 | 51.5% | 63.3% | 80.8% | 90.3 | 61.8% | 52.3% | 80.7% | 97.4% | 84.6% | 73.8% | 115% | 87.5 | 97.8% | 82.4% | 108% | 92.8% | 70.2% | 83.4% | 69.4% | 67.1%
CCSc1nnc(Nc2ccc(C(C)C)cc2)s1 | 48% | 28.9% | 102% | 98.4 | 66% | 109% | 78.9% | 78.1% | 82.5% | 110% | 41.3% | 80.5 | 76.7% | 39.5% | 96.1% | 91.1% | 83.7% | 111% | 70.6% | 66.3%
C/C1=C\CCC2(C)OC2CC2CCC(C)(O)C(CC1)C2(C)C (stereo not given) | 89.4% | 107% | 108% | 87.7 | 91% | 85.2% | 84.8% | 88% | 101% | 119% | 106% | 81.1 | 101% | 99.2% | 97% | 92.5% | 87.7% | 106% | 84.1% | 97.9%
COC(=O)c1ccc2nc(-c3cc4ccccc4n3C)n(CCCCOc3cc4c(cc3OC)C(=O)N3CCC[C@H]3C=N4)c2c1 | -19% (active) | -53.7% (active) | -79.5% (active) | 11.3 | 1.02% (active) | -6.81% (active) | -75.6% (active) | -95.9% (active) | -54.7% (active) | -57.1% (active) | -40.3% (active) | 10.8 | 3.64% (active) | -57.3% (active) | -17.7% (active) | -5.96% (active) | -20.7% (active) | -60.3% (active) | -35.1% (active) | 3.44% (active)
Cc1ccc2c(c1)C(C)Cc1c(N(C)C)ncnc1N2C (stereo not given) | 20.6% | 4.7% (active) | 14% | 43.8 | 21.3% | 32.8% | 15% | 33% | 37.7% | 56.6% | 30% | 27.2 | 44.9% | 59.1% | 14.1% | 53.3% | 35.2% | -9.12% (active) | 21.4% | 30.6%
Nc1nn2cc(-c3ccc(Cl)s3)nc2c2ccccc12 | 87.5% | 92% | 81.6% | 93 | 94.7% | 83.8% | 84% | 81.6% | 82.2% | 94.2% | 49.9% | 86.7 | 91.9% | 67.1% | 113% | 79.6% | 74.6% | 59.5% | 76.8% | 44.4%
O=C(C[N+](=O)[O-])c1ccc(Cl)cc1 | 103% | 113% | 94.9% | 111 | 107% | 97.3% | 104% | 101% | 96.4% | 106% | 119% | 107 | 107% | 90.3% | 109% | 111% | 95.2% | 108% | 104% | 106%
NC(=O)c1c(NC(=O)c2ccc(OCC3CCCO3)cc2)sc2c1CCCC2 (stereo not given) | 101% | 105% | 135% | 106 | 95.2% | 74.4% | 78.2% | 85% | 105% | 125% | 84.9% | 89.6 | 90.7% | 35% | 126% | 106% | 108% | 86.5% | 79.9% | 99.3%
Cn1c(=O)c2c(nc3n2CCN(CCc2ccc(OCCN4CCOCC4)cc2)C3)n(C)c1=O | 105% | 107% | 101% | 108 | 105% | 94.1% | 94.2% | 98.8% | 97% | 111% | 101% | 102 | 104% | 93.8% | 104% | 106% | 97.5% | 81.3% | 105% | 98%
CCN(CC)CCC(=O)c1cccc2ccccc12 | 102% | 110% | 101% | 102 | 104% | 95.3% | 114% | 97% | 94.3% | 111% | 114% | 100 | 102% | 87.6% | 109% | 98.8% | 90.7% | 101% | 100% | 102%
CC1(C)OC2COC3(C(=O)O)OC(C)(C)OC3C2O1 (stereo not given) | 98.8% | 99.8% | 87.2% | 92.1 | 102% | 100% | 102% | 97.7% | 95.6% | 107% | 93.1% | 97 | 91.4% | 92.3% | 94.7% | 94.4% | 103% | 91.7% | 128% | 104%
